Our source for the activity values is PubChem BioAssay AID1259318 (Sanford-Burnham Center for Chemical Genomics, 2017).

Hit rate of the full screen: of about 370,000 compounds, about 3,000 (0.81%) were called active.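 How the source made its calls: active means activity above about 14% (limit read from the data; passing the limit was not always enough); inactive means the rest.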 What follows is part of a selection rich in actives, with near analogues and random picks from the rest.

This assay deals with Nuclear receptor subfamily 1 group D member 1 (Homo sapiens) (UniProt P20393). The assay can be described thus: modulators of Rev-erb alpha DNA binding, primary screen, biochemical, FITC-DNA, fluorescence polarization, uHTS (AID 1259318).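 Further: 0% = DMSO wells with 35 nM protein and 100% = DMSO wells with 750 nM protein.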 The settings on record: Rev-erbα–FITC-DNA binding, 90 min, at 10 µM, active compounds read high. (In general: In fluorescence polarisation assays a small probe gives low polarisation when free and higher when bound to something large.)
Sequence of Nuclear receptor subfamily 1 group D member 1 (Homo sapiens) (P20393 whole entry, looked up): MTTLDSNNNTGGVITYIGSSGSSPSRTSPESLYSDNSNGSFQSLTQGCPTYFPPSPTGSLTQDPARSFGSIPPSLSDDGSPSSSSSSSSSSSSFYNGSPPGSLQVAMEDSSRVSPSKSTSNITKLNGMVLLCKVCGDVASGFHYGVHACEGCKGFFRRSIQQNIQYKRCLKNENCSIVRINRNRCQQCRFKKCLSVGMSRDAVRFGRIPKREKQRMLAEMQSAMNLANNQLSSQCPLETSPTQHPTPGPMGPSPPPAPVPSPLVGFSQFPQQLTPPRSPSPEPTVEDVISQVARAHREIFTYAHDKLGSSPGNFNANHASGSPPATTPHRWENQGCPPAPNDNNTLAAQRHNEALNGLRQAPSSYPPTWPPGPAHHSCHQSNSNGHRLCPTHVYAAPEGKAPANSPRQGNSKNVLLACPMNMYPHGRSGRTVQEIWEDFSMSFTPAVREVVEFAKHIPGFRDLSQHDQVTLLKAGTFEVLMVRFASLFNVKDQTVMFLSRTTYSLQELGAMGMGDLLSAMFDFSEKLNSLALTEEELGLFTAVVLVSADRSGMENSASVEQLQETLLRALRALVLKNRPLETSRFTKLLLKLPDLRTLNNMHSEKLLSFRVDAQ
Take `C=CCC1(CC=C)CCCN1C(=O)c1cc(COc2ccc(-n3cncn3)cc2)on1`: the activity was 3.62% (inactive).

Turning to `CC(=O)c1ccc(N2CCN(S(=O)(=O)c3ccc4c(c3)CC(=O)N4C)CC2)cc1`, the activity is 1.85% (inactive).

On to `CCOC(=O)c1cc(-c2nnc(-c3cc(OC)c(OC)c(OC)c3)o2)c(C)nc1C`, for which the activity was 9.45% (inactive).

Take `C=C(C)C1CC=C(C)/C(=N\NC(=O)CNc2ccccc2OC)C1` (stereo not drawn): the activity is 28.5% (active).

Regarding `COc1ccc(CNC(=O)c2cc(=O)c3c(C)cc(C)cc3o2)cc1`, the activity was -1.71% (inactive).

Regarding `CCN(CC)S(=O)(=O)c1ccc(OC(C)C)c(N)c1`, the activity is -2.29% (inactive).

Turning to `CS(=O)(=O)c1ccc2nc(NC(=O)c3ccc(N4CCCC4=O)cc3)sc2c1`, the activity was 41.6% (active).

With `CCOC(=O)c1sc(=NC(=O)/C=C/c2cccs2)n(C)c1C`, the activity is -0.21% (inactive).

As to `COc1ccc(CN2C(=O)C(CC(=O)NCCCCc3ccccc3)CC(C(=O)N3CCOCC3)=C2C)cc1` (stereo not drawn), the activity is 0.56% (inactive).

Regarding `Cc1ccc(N(CC(=O)Nc2cc(C)cc(C)c2)S(=O)(=O)c2cccc3nonc23)cc1`, the activity was 0.18% (inactive).

In the case of `COC(=O)c1cc(S(=O)(=O)N2CCN(c3cc(C)ccc3C)CC2)c[nH]1`, the activity is 11.2% (inactive).

On to `CCC(C)NC(=O)C1c2ccccc2C(=O)N1Cc1ccccc1` (stereo not drawn), for which the activity was -2.38% (inactive).

Consider `COc1ccc(CC(=O)Nc2ccc(-c3nnc(-c4ccc(C)cc4)o3)cc2)cc1`, for which the activity is 26.4% (active).

Consider `COCCNc1nc(-c2ccccc2)nc2c1oc1ccccc12`, for which the activity was 7.87% (inactive).

`C=CCOc1cccc(CNn2cn[nH]c2=S)c1`: the activity was -6% (inactive).

As to `CCC1CCC2(CC1)NC(=O)N(CC(=O)Nc1ccc(OC)cc1)C2=O` (stereo not drawn), the activity was -2.27% (inactive).

In the case of `COc1ccc(-n2nc(C(=O)NCC(=O)Nc3cccc(C)n3)c3ccccc3c2=O)cc1`, the activity is 29.5% (active).

In the case of `C=CCn1c(CCNC(=O)c2cccs2)n[nH]c1=S`, the activity is -1.01% (inactive).

With `Cn1c(=O)[nH]c(=O)c2c1nc(CN(Cc1ccccc1)Cc1ccccc1)n2CCN1CCOCC1`, the activity was -1.09% (inactive).

Regarding `Cc1cc(NC(=O)CSc2nc(=O)cc(N)n2-c2ccc(F)cc2)no1`, the activity is -4.08% (inactive).

Turning to `Cc1csc(SCC(=O)Nc2sccc2C#N)n1`, the activity was -1.85% (inactive).

On to `COc1ccc(C(=O)NCC2CCCCC2)cc1S(=O)(=O)N1CCCC1`, for which the activity is 3.18% (inactive).

Consider `Cc1nc2nc(SCC(=O)Nc3cccc(F)c3)[nH]c2cc1Br`, for which the activity was 43.6% (active).

Consider `Cc1ccc(NS(=O)(=O)c2ccc3c(c2)NC(=O)CO3)cc1`, for which the activity is 1.74% (inactive).

As to `CCN(CC)CCCNC(=O)c1ccc2c(=O)n(Cc3ccc4c(c3)OCO4)c(=S)[nH]c2c1`, the activity is -2.35% (inactive).

On to `O=C(CCC(=O)c1cccs1)NC1CCCCCC1`, for which the activity was 3.87% (inactive).

Turning to `O=C(N[C@H]1CC[C@H](CC(=O)N2CCCCC2)O[C@@H]1CO)c1cccc(F)c1`, the activity was 3.8% (inactive).

With `Cc1ccc(-n2nc3cc(C)c(NC(=O)c4cccnc4)cc3n2)cc1`, the activity was 36.7% (active).

Consider `Cc1cc2oc(=O)cc(-c3ccccc3)c2c(C)c1-c1ccc(OC(F)(F)F)cc1`, for which the activity is -5.77% (inactive).

Regarding `Cc1nn2cc(-c3ccc(Cl)cc3)cnc2c1Br`, the activity is 5.5% (inactive).

With `Cc1cc2cc3c(cc2nc1SCC(=O)Nc1c(C)cccc1C)CCC3`, the activity was 63.4% (active).

For the compound `CC(C)(C)c1ccc(C(=O)Nc2cc(Cl)c(Br)cc2C(=O)O)cc1`, the activity is -8.64% (inactive).

For `COc1ccc(N(CC(=O)NCc2ccc(F)cc2)C(=O)CCC(=O)Nc2nccs2)cc1`, the activity is -2.56% (inactive).

Take `COc1ccc(C)cc1NC(=O)NCCCCc1ccccc1`: the activity is -4.58% (inactive).

Regarding `CC(C)CCn1c(=O)c2c(nc3n2CCCN3Cc2ccccc2)n(C)c1=O`, the activity was -1.34% (inactive).

With `CCN(CC)C(=O)CC[C@@H]1CC[C@]2(CCCN(S(=O)(=O)C3CCCCC3)C2)O1`, the activity is -2.68% (inactive).

As to `COc1cc2c(cc1NC(=O)CN1CCN(S(=O)(=O)c3ccc(F)cc3)CC1)oc1ccccc12`, the activity was 14.1% (active).

For `Cn1c(=NC(=O)c2ccc3c(c2)OCCO3)sc2cc(S(C)(=O)=O)ccc21`, the activity was 22.9% (active).

Consider `Cc1ccc(CC(=O)Nc2cccc(C#N)c2)cc1`, for which the activity is 0.97% (inactive).

In the case of `O=S1(=O)CC(N2CCN(Cc3ccccc3F)CC2)CN1Cc1cn(Cc2ccccc2)nn1` (stereo not drawn), the activity is -7.27% (inactive).

Take `Cc1cc(Cl)ccc1NNC(=O)c1snnc1C`: the activity was 3.67% (inactive).

As for `C=CCN1C(=O)[C@@H](CC(=O)NCC2CCCCC2)[C@]2(C(=O)OC)CCCCC=C12`, the activity was 8.08% (inactive).

On to `CCN(CCCNC(=O)c1ccc2c(c1)NC(=O)CN2C)c1cccc(C)c1`, for which the activity is -3.82% (inactive).

`Cc1ccc(C(=O)Oc2coc(CSc3nnc(NC(=O)c4cccs4)s3)cc2=O)cc1C`: the activity was 12.7% (inactive).

Take `COc1cc2cc(CN(CCN3CCCC3)C(=O)Nc3ccccc3Cl)c(=O)[nH]c2cc1OC`: the activity is 1.22% (inactive).

On to `Cc1ccc(-c2noc(CCC(=O)Nc3ccccc3N3CCN(C)CC3)n2)cc1`, for which the activity is 3.69% (inactive).

Consider `O=C(CCc1ccc(S(=O)(=O)N2CCOCC2)cc1)Nc1ccc2ccccc2c1`, for which the activity is -2.19% (inactive).

For `CCCCNc1c(-c2cccc(Sc3ccc(OC)cc3)c2)nc2ccccn12`, the activity is -0.18% (inactive).

Regarding `COC(=O)c1cnc(Nc2cc(C)ccc2OC)c2ccccc12`, the activity is -1.59% (inactive).

Take `Cc1c(-c2ccccc2)nc(N)c(C#N)c1-c1cccs1`: the activity is 29.3% (active).

As for `CCCCNC(=O)CSc1nc2n[nH]c(C)c2c(=N)n1-c1cccc(Cl)c1C`, the activity was 23.1% (active).

Consider `COc1ccc(Cl)cc1-c1cc(C(=O)Nc2cc(OC)c(OC)c(OC)c2)[nH]n1`, for which the activity was 0.68% (inactive).

For `CCCCCCSc1ccc(-c2nc3ccc(Cl)cn3c2NCc2ccccc2)cc1`, the activity is 24% (active).

`CCc1cc(=O)oc2c(C)c(OCC(=O)N3CC[C@@]4(O)CCCC[C@H]4C3)ccc12`: the activity is 2.4% (inactive).

Turning to `CSc1ccccc1NC(=O)CN(C)CC(=O)Nc1cccc(Br)c1`, the activity was -5.77% (inactive).

As for `O=C1Cc2ccccc2Sc2ccc(Cl)cc21`, the activity was 15.6% (active).

With `COc1ccc(Cn2ccc3ccc(-c4ccc5ccn(Cc6ccccc6C)c5c4)cc32)cc1`, the activity was 0.1% (inactive).

On to `CCc1ccc(-c2cc3c(=O)n(CC(=O)NCCCN4CCN(Cc5ccccc5)CC4)nc(C)n3n2)cc1`, for which the activity is 2.85% (inactive).
